Screening data from PubChem BioAssay.
The sample as a whole holds a higher share of hits than the screen did.
Pf Dd2 growth: inhibitors of Plasmodium falciparum Dd2 growth. Potency, µM (series often up to 28.9 µM), actives largely listed as inhibitors. hit rate 4.3% among 120,000. P. falciparum Dd2 growth, SYBR Green, 72 h; active = well fitted inhibition curve with a large enough effect; note: nearly all actives have a fitted effect of over 65% in size
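Infected erythrocytes (Dd2, 0.3% parasitemia, 2.5% hematocrit final) are added to compound in RPMI-1640/Albumax II medium, grown 72 h at 37C in low oxygen, then lysed with saponin/Triton-X containing SYBR Green and read by fluorescence.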
Of the large screens only hits and unclear results are named; the others gave an inactive call; ! = repeats disagree.

Cc1cccc(CN2CCCC3(CCN(C(=O)c4ccc(=O)[nH]c4)C3)C2=O)c1 (stereo not given)	none
Cc1ccccc1S(=O)(=O)N1CCCC(CCC(=O)NCc2ccc(F)cc2)C1 (stereo not given)	none
O=C(NC1C[C@H]2CC[C@@H](C1)N2C(=O)COc1ccc(F)cc1)c1ccncc1 (stereo not given in full)	none
O=C1[C@@H]2C[C@@H](CN2Cc2ccnc3ccccc23)Oc2ccccc2N1CC1CC1	none
COc1cccc(CNC(=O)c2cc3c(s2)-c2ccccc2OC3)c1	none
Cc1ccc(S(=O)(=O)NC[C@H]2OC[C@@H](NC3CCNCC3)[C@@H]2O)cc1	none
CC(C)(C)CC(=O)Nc1nc2c(s1)C[C@@H]1[C@](C)(CO)[C@H](O)CC[C@@]1(C)[C@@H]2CC(=O)NCc1ccco1	none
COc1cccc(CC(=O)N2CCCC3(C2)NC(=O)N(Cc2cc(C)ccc2C)C3=O)c1 (stereo not given)	none
COc1ccc(C(=O)NC(C(=O)NC(C)C(C)C)C2CCN(C(=O)c3ccc(C)cc3)CC2)cc1 (stereo not given)	Pf Dd2 growth 2.5µM
C1=CCC(c2nc(C3CCOCC3)nn2-c2cccnc2)C1	none
O=C(N[C@@H]1COCC[C@H]1OCc1ccccn1)c1cnc(C2CC2)nc1	none
CC1(c2ccccc2)N(Cc2ncccn2)C(=O)OC12CCN(C(=O)Cc1ccc(Cl)cc1)CC2 (stereo not given)	Pf Dd2 growth 12.6µM
COc1cccc(C(=O)N2CCC(C(NC(=O)c3ccc(F)cc3)C(=O)NCC(C)C)CC2)c1 (stereo not given)	none
CCCN1CCC2(CCN([S+](=O)([O-])c3cccc(C(F)(F)F)c3)CC2)Oc2ccccc21	none
Cc1nc(N2CCC(NC(=O)Cc3ccccc3C)CC2)cc(C(F)(F)F)n1	none
CC(C)NC(=O)N[C@H]1CCN2C(=O)c3cc(-c4ccc5c(c4)OCO5)ccc3NC(=O)[C@@H]2C1	none
Cc1noc(-c2cn(C3CCN(C(=O)C4(c5ccccc5)CC4)CC3)nn2)n1	none
COc1ccc(NC(=O)Cn2c(=O)c(-c3noc(C)n3)c3n(c2=O)CCCC3)cc1OC	none
COc1cccc2c1ccn2CCNC(=O)Cn1nc2c(cc1=O)CCCC2	none
Cc1ccc(-c2c(C(=O)NCc3ccc(F)cc3)oc(=O)c3ccccc23)cc1	none
O=C(Cn1ccn2nc(-c3ccccc3)c(CO)c2c1=O)Nc1cc(F)cc(F)c1	none
c1ccc(CNC[C@H]2Cn3c(-c4ccccc4)cnc3CO2)cc1	Pf Dd2 growth 11µM
CCC(CC)C(=O)N1CCC2(CC1)CC(N(Cc1ccc(F)cc1)C1CC1)CCO2 (stereo not given)	none
COc1ccc(C2=NOC3(CCN(Cc4ccc(F)cc4)C3)C2)cc1 (stereo not given)	Pf Dd2 growth 4µM
O=C(Cc1ccccc1Cl)N1CCC(c2n[nH]c(=O)n2-c2ccccc2)CC1	none
COc1ccc(NC(=O)Cn2cc(C(=O)c3ccccc3)c(=O)c3cc(OC)ccc32)c(OC)c1	none
Cc1ccc(-c2nc(C)c(CCNC(=O)c3ccccc3Br)s2)cc1	none
Fc1ccc2oc([C@H]3CCN(CC4CCCCC4)C3)nc2c1	none
CCc1ccccc1S(=O)(=O)N1CCN(C2CCN(CCC(C)C)C2=O)CC1 (stereo not given)	Pf Dd2 growth 10µM
COc1ccc(C(=O)N2CCN3C(=O)c4cc(-c5ccc(Cl)cc5)ccc4NC(=O)[C@@H]3C2)cc1	Pf Dd2 growth 6.3µM
COCC1CN(C(C)=O)CC12CCN(C(=O)COc1cccc(C)c1)CC2 (stereo not given)	none
CCOC(=O)C1(Cc2ccccc2Cl)CCN(Cc2cccc3c2OCO3)CC1	Pf Dd2 growth 8.9µM
Cc1ccc(N2C(=O)c3n[nH]c(C)c3C2c2ccc(Cl)cc2)cc1 (stereo not given)	none
CN(C)c1ccc(CN[C@H]2CC(C)(C)[C@@H]3C[C@@](C)(O)CC[C@]23CCC(=O)NCCc2c[nH]c3ccccc23)cc1	none
CC(C)c1ccc(C(=O)N2CCC(Cc3nc(-c4ccc(F)cc4)no3)CC2)cc1	none
O=C1CCC(CCC(=O)N2CCCC2c2ccc(F)cc2)(Cc2cccc3ccccc23)N1 (stereo not given)	none
O=C(c1cccnc1)N1CCC(c2nc(C3CCOCC3)no2)C1 (stereo not given)	none
Cc1ccc(C(=O)N2CCCC3(CNc4ccccc4[S+](=O)([O-])N3)C2)cc1 (stereo not given)	none
COc1ccc(N2CCN(C(=O)c3noc4c3CCCCC4)CC2)cc1	none
COc1ccc(-c2cc(N3CCC(NC(=O)Cc4ccccc4)CC3)n[nH]2)cc1	none
Cc1ccc(-n2nc3c(N4CCCC(C(=O)NCc5ccc(Cl)cc5)C4)nnc(C)c3c2C)cc1 (stereo not given)	none
COCCNC(=O)c1cc(C2CC2)nc2c1c(C1CCCN1)nn2-c1ccccc1 (stereo not given)	Pf Dd2 growth 11µM
COCCNC(=O)c1cc(-c2ccccc2F)cc2c1OCCN2Cc1cccnc1	none
c1cnc2c(c1)nc1n2[C@@H](CNC2CCCCC2)COC1	Pf Dd2 growth 14.1µM
COCCN1C(=O)c2ccccc2C(C(=O)NC2CCCC2)C12CCCCC2 (stereo not given)	none
CCOc1ccccc1NC(=O)c1c(NC(=O)c2ccncc2)sc2c1CCC(C(C)(C)C)C2 (stereo not given)	none
O=C(NCC1CN(C(=O)c2cccc(Cl)c2)CC12CN(c1ccccc1)C2)C1CC1 (stereo not given)	none
O=C(COc1ccc(Cl)cc1)Nc1ccc(-c2nnc3n2CCCC3)cc1	none
CCCN1CCC(N2CCC(C(=O)Nc3cccc(-c4cccc(F)c4)c3)CC2)CC1	Pf Dd2 growth 2.24µM
O=C(N1CCC2(CC1)CC(Cc1nc(-c3cccnc3)no1)CCO2)C1(c2ccccc2)CC1 (stereo not given)	Pf Dd2 growth 7.9µM
CCOc1ccc(C(=O)N[C@@H]2CN(S(C)(=O)=O)C[C@H]2CN(C)C)cc1	none
Cc1ccncc1-c1c(C)nn2c1N(Cc1cccc(O)c1)CCC2	none
COc1ccc(/C=C/C(=O)Nc2ccc(Cl)c(Cl)c2)cc1	none
O=C(C1CCCC1)N1CC2(CCCN2C2COC2)Cc2ccccc21 (stereo not given)	Pf Dd2 growth 8.9µM
CN1C(=O)CO[C@H]2CN(c3ccc(C#N)cn3)C[C@H]21	none
O=C(Cc1ccccc1)N1CCC2(CCCCO2)CC1	none
COCCOC1CCOC2(CCN(C(=O)Cc3ccccc3)CC2)C1 (stereo not given)	none
O=C(O)c1ccc2nc(-c3cc4cccc(O)c4oc3=O)[nH]c2c1	none
CSc1ccc(CNc2ncncc2-c2nc(-c3ccccc3)no2)cc1	none
COc1cncc(Nc2cnc3ccc(-c4ccc(OC)c(OC)c4)nn23)c1	Pf Dd2 growth 0.89µM
Cc1nc([C@@H]2CN(C(=O)CCCc3nc4ccccc4[nH]3)C[C@H]2C(N)=O)n[nH]1	none
Cc1cc(C(=O)N[C@@H]2C[C@H](Cn3cc(C4CC4)nn3)[C@@H](O)[C@H]2O)no1	none
Cn1cc(-c2cc(=O)c3ccnc(-c4cccc5[nH]ccc45)c3o2)cn1	none
COc1cccc(NC(=O)Cn2c(C)cc3nc4n(c(=O)c32)CCCC4)c1	none
CCOC(=O)N1CCc2c(sc3c2c(=O)n(-c2ccc(CC)cc2)c(=O)n3CC(=O)c2ccc(F)cc2)C1	Pf Dd2 growth 7.9µM
COc1ccc(C(=O)Nc2nc3c(s2)CCCC3)cc1Cl	none
O=C(c1ccc(F)c(F)c1)N1CCCC(c2noc(COc3ccccc3F)n2)C1 (stereo not given)	none
Cc1cnc(C2CCOCC2)n1CC1CCN(C(=O)CC2CCCC2)CC1	none
O=C(c1ccccn1)N1CCC(N2CC(OCC3CC3)C23CCOCC3)CC1 (stereo not given)	none
Cc1oc(-c2ccccc2F)nc1CSCC(=O)N1CCN(c2ccccc2)CC1	none
COC(=O)c1ccc2c(c1)sc(=NC(=O)c1ccc(S(=O)(=O)N3CCCCC3)cc1)n2C	none
CC(C)OCc1cc(CN2CCN(c3cccc(C(F)(F)F)c3)CC2)c(O)c2ncccc12	Pf Dd2 growth 1.41µM
COC(=O)CN1C(=O)[C@@H]2C[C@@H](O)CN2C2(CN(C3CCCC3)C2)C1=O	none
C#CCN(CC=C)Cc1cnc(S(=O)(=O)CC)n1CCCc1ccccc1	none
